Most compounds without a hit are left out; they make up all but 12% or so of the library.
HP1b binding inh – inhibitors of HP1-beta chromodomain binding to methylated histone tails. P83916. AlphaScreen HP1-beta / biotin-H3K9me3 peptide binding. Potency, µM (series often up to 114 µM), without a hit: at the top dose activity change, negative = inhibition, most hits filed as inhibitors. 390,000 compounds, 0.56% hits; also: nearly all actives have a fitted effect of over 70% in size
Target sequence (P83916 whole entry, looked up): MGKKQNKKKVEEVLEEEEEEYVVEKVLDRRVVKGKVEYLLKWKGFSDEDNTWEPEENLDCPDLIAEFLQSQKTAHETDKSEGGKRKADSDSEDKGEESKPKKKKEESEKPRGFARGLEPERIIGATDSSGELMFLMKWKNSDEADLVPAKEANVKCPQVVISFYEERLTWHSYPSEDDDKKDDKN
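Compound inhibition of the preformed complex between 50 nM HP1-beta and 50 nM biotinylated H3K9me3 peptide was read by AlphaScreen. Buffer was PBS pH 7.4 with 0.01% Tween-20. Incubations ran 30 min at room temperature, with 10 ug/mL donor/acceptor beads.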
JMJD2A Tudor inh – JMJD2A Tudor domain (human) inhibition. AlphaScreen JMJD2A-Tudor / H3K4me3 peptide binding. Potency, µM (highest dose often 114 µM), without a hit: top-dose activity change, negative = inhibition, hits mostly inhibitors. O75164. 390,000 compounds, 4.4% hits; also: % is scaled to controls: 0 for no effect and ±100 for the full control effect; nearly all actives have a fitted effect of over 50% in size
PLK1 PBD block – blocks phosphopeptide binding to human PLK1 polo-box domain. P53350. Plk1 PBD binding of FITC phosphopeptide, fluorescence polarization. Potency, µM, inactives show max response, negative = inhibition, hits mostly inhibitors. 360,000 compounds, 2.8% hits. AID 720504; also: series mostly up to about 57 µM; % is scaled to controls: 0 for no effect and ±100 for the full control effect; nearly all actives have a fitted effect of over 65% in size
Sfp PPTase inh – inhibitors of Bacillus subtilis Sfp phosphopantetheinyl transferase; Q9F4F7; Biochemical Sfp PPTase activity, qHTS; Potency, µM, without a hit: largest response in the series, negative = inhibition, most hits filed as inhibitors; 310,000 compounds, 3.5% hits; AID 1490;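 also: the enzyme is Sfp with the accession as filed and its product quenches rhodamine fluorescence; 0% = enzyme reaction without inhibitor and -100% = no enzyme wells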
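Reaction rates are the 30-min fluorescence difference (ex 525, em 598 nm) in wells containing 15 nM Sfp, 5 uM rhodamine-CoA and 12.5 uM BHQ-2-YbbR at pH 7.6 with 10 mM MgCl2.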
BAZ2B inh – BAZ2B (human) inhibition. 360,000 compounds, 4.4% hits. AID 504333. AlphaScreen BAZ2B-H3K14Ac peptide displacement. Potency, µM (highest dose often 114 µM), for the others: top-dose activity change, negative = inhibition, usual class: inhibitors. Q9UIF8; also: % is scaled to controls: 0 for no effect and ±100 for the full control effect; nearly all actives have a fitted effect of over 60% in size
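Multi-concentration screen (max 110 uM) measuring displacement of acetylated histone H3 peptide from BAZ2B by AlphaScreen, using 50 nM protein, 50 nM peptide and 10 ug/mL streptavidin donor plus Ni-chelate acceptor beads.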
G9a block – G9a (human) methyltransferase inhibition | Potency, µM (series often up to 102 µM), inactives show at the top dose activity, negative = inhibition, actives largely listed as inhibitors | Q96KQ7 | G9a H3K9 monomethylation, AlphaScreen, 2 h | 350,000 compounds, 8.8% hits; also: % is scaled to controls: 0 for no effect and ±100 for the full control effect; nearly all actives have a fitted effect of over 75% in size
Target sequence (Q96KQ7 913-1193 limits assumed): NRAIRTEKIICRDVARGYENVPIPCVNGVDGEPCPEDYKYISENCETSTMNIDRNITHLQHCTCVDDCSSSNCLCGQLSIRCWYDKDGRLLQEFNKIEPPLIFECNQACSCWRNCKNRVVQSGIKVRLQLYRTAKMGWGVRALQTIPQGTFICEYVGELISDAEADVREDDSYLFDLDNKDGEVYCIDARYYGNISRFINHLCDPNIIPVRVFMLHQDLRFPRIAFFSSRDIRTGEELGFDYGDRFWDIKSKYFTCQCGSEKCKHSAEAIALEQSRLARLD
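Enzyme 20 nM + cpd, 15 min RT; add b-H3K9 pep 500 nM / SAM 20 uM; 2 h RT; anti-H3K9me1 Ab 0.5 ug/mL + SA donor / anti-rabbit acceptor beads 20 ug/mL each, 10 min; AlphaScreen read.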
* = called active by the depositor; ? = inconclusive; nt = not tested or not shown; ! = repeats disagree; [ ] = remark or other dose. Calls follow the shape of the dose curve; as a rule, active = well fitted curve in the direction sought with a large enough effect; inconclusive = small, poorly fitted or top-dose-only effect, or another doubt; inactive = no such curve, though single readings can be large; an effect the other way counts as inactive or inconclusive. Potency is read from the fitted curve at half-maximal effect.

SMILES	HP1b binding inh	JMJD2A Tudor inh	PLK1 PBD block	Sfp PPTase inh	BAZ2B inh	G9a block
O=C(O)c1c[nH]c2cc(C(F)(F)F)ccc2c1=O	14%	0%	-3%	2%	50µM*	39%[0.501 µM]
CC1CCCC(C)N1C(=O)COC(=O)c1cccs1 (centres undefined)	30%	-11%	-6%	nt	nt	nt
COCCn1c(=O)sc2ccccc2c1=O	3%	14µM*	3µM*	7%	0%	2%
Cn1c(NCc2cccnc2)nc2cc(-c3cccc(C(=O)NCCO)c3)sc2c1=O	nt	nt	-2%	nt	nt	nt
C=C(c1ccccc1O)n1ccnc1	25%	-8%	-6%	4%	-2%	11%
COc1ccc(Br)cc1/C=c1\sc2nc(-c3ccco3)nn2c1=O	-25%	45µM*	?	?	16µM*	?
COc1ccccc1OCCCCN1CCCCC1	10%	-9%	-5%	9%	-35%	25%
O=C(O)C1(C(=O)O)CCC1.[NH2-].[NH2-].[Pt+2]	nt	nt	nt	6.3µM*	nt	nt
Cc1cc(N/N=C/c2ccc(O)cc2)nc(NS(=O)(=O)c2ccccc2)n1	71µM*	56µM*	-18%	3%	79µM*	?
CC(=O)C1=C(O)C(=O)N(Cc2ccco2)C1c1ccccc1F (centres undefined)	13%	-29%	-13%	-16%	-33%	-22%
O=[N+]([O-])c1ccc(Cl)c(CN2CCC(O)CC2)c1	45µM*	10µM*	-10%	50µM*	56µM*	7.9µM*
Cc1ccc2c(c1C)OC(=O)CC2c1ccccc1 (centres undefined)	134%	45%	-3%	-11%	50%	nt
N#CCC(=O)N/N=C/c1cn(Cc2ccccc2C#N)c2ccccc12	-5%	-8%	-2%	-1%	-24%	?
O=C(O)c1cccc(N2C(=O)CCC2=O)c1	nt	nt	nt	4%	-32%	nt
COc1cc(/C=N/NC(=O)c2nc3ccccn3c2C)cc(OC)c1O	25%	-11%	-5%	1%	-24%	16µM*
O=C(CCCSc1ccc(Cl)cc1)Nc1cc(S(=O)(=O)N2CCOCC2)ccc1O	?	56µM*	3.4µM*	nt	?	?
O=C1C2C3C=CC(C3)C2C(=O)N1c1cccc2ccccc12 (centres undefined)	27%	-10%	5%	2%	2%	-5%
O=C(c1ccc(Cl)nc1)N1CCN(S(=O)(=O)c2ccccc2)CC1	62%	-3%	-18%	6%	-22%	8%
COc1cccc(CN2CCN(C(=O)c3ccco3)CC2)c1	?	28µM*	-5%	?	28µM*	20µM*
COc1ccc(C2=C(Nc3ccc(Br)c(C)c3)c3ccccc3C2=O)cc1	?	?	nt	nt	?	2.8µM*
Cc1c(C(=O)NCCCN2CCOCC2)sc2nc(-c3ccc(F)cc3)cn12	15%	-13%	3%	0%	0%	7%[59 µM]
CCCCOC(=O)C(C)Sc1n[nH]c(=O)[nH]c1=O (centres undefined)	-9%	-8%	27µM*	-1%	9%	-33%
Cc1cccc2cc(CN(CC3CCCO3)C(=S)NCc3ccco3)c(=O)[nH]c12 (centres undefined)	4%	-14%	-14%	50µM*	-2%	-6%[59 µM]
COc1ccc(C2=NN(CN3C(=O)C(=O)c4ccccc43)C(c3ccc(OC)cc3)C2)cc1 (centres undefined)	9%	?	-19%	-4%	?	45µM*
O=S(=O)(Nc1ccc(N2CCOCC2)cc1)c1c(F)cc(F)cc1Br	?	-25%[57.1 µM]	?	6%	-30%	40µM*
SMILES	HP1b binding inh	JMJD2A Tudor inh	PLK1 PBD block	Sfp PPTase inh	BAZ2B inh	G9a block
CC(=O)C1=C(O)C(=O)N(CCc2c[nH]c3ccccc23)C1c1ccc(O)cc1 (centres undefined)	8%	89µM*	-9%	15%	-31%	-23%[59 µM]
Cc1cccc(N(CC(=O)Nc2ccccc2C(F)(F)F)S(=O)(=O)c2ccccc2)c1C	20%	-16%	nt	nt	-3%	-33%[59 µM]
O=C(NC1CCCCC1)N(CCN1CCCC1)Cc1cc2cc3c(cc2[nH]c1=O)OCCO3	17%	-29%	-2%	-2%	8%	40µM*
Cc1cc2c(s1)c1cnn(Cc3cc(F)cc(F)c3F)c(=O)c1n2C	nt	-13%	nt	nt	nt	nt
CC(C)=CCC/C(C)=C/CC/C(C)=C/CC/C(C)=C/CC1=C(C)C(=O)c2ccccc2C1=O	7%	-33%	-12%	?	?	?
CCNc1ncc2ncc(=O)n(C3CC3)c2n1	nt	nt	nt	11%	nt	16%[0.501 µM]
CC(=O)c1nc(N2C(=O)CC(Cc3cc(C)cc(C)c3)C2=O)sc1C (centres undefined)	22%	-14%	-13%	25%	-26%	45µM*
COc1ccccc1-n1cnnc1SCC(=O)Nc1cccc(S(N)(=O)=O)c1	23%	-11%	5%	11%	28%	3%
Cc1cccc(NC(=S)NNC(=O)c2nn(C)cc2Cl)c1	20%	-29%	-13%	10%	3%[57.1 µM]	35µM*
Cc1ccc2nsnc2c1N	19%	-9%	-3%	-6%	0%	nt
CCOc1ccc(S(=O)(=O)N2CCOCC2)cc1NC(=O)CSCc1c(C)noc1C	18%	-6%	-4%	nt	0%	-2%[2.33 µM]
O=C(NC1(C(F)(F)F)NC(=O)N(Cc2ccco2)C1=O)c1cccs1 (centres undefined)	-10%	-22%	-4%	35µM*	-6%	?
O=c1c2ccccc2[nH]c2ccc(O)cc12	?	?	30µM*	-25%	56µM*	40µM*
Cc1ccccc1-n1c(-c2ccc3ccccc3n2)n[nH]c1=S	24%	-14%	-8%	-9%	-22%	14µM*
Cc1cc(OCc2ccc(C(=O)n3cccn3)o2)ccc1Cl	26%	-5%[57.1 µM]	24µM*	-15%	21%	-18%[59 µM]
O=C(O)c1cc(NN=C2c3ccccc3-c3ccccc32)ccc1Cl	-6%[57 µM]	-33%	?	-8%	?	45µM*
C=C[C@]1(C)CC(=O)[C@@]2(O)[C@@]3(C)C(O)CCC(C)(C)C3C(O)C(OC(C)=O)[C@@]2(C)O1 (some centres undefined)	nt	nt	nt	-1%	nt	-10%[2.33 µM]
